Data: PubChem BioAssay AID624491 (Broad Institute, 2012)
Screen size: about 1,800 compounds; about 1,400 (78%) were called active. About 2% were inconclusive and are not listed.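 Rule for the calls: active = fitted curve crossing a set activation limit at or below the highest valid dose tested; inconclusive = flat fit at 30 to 70% activation, or poor fit; inactive = the rest, including signal decreases.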 The set was probably picked from earlier hits. Not all results are given here. Results with a measured potency or affinity are listed apart.

Experiment: N-linked glycosylation inhibitors, luciferase reporter, dose response, D54 ERlucT cells, luminescence, cherry-picks (AID 624491);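 note: signal gain reflects blocked N-linked glycosylation of a luciferase reporter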
Settings: 24 h, 100% = twice neutral-control luminescence; series mostly up to 19.5 µM

Activation (NLG inhibition), inactive:
CC[C@@H]1CC=C[C@H]2[C@H]1C(=O)N(Cc1ccccc1)[C@H]2c1ccoc1
c1ccc2[nH]c3cc4ncnc4cc3nc2c1
NS(=O)(=O)c1ccc(N=Nc2c(O)[nH]c3ccc(Br)cc23)cc1
COc1ccc(CN(C)c2ncnc3sccc23)c(OC)c1OC
CCc1ccccc1NC(=O)Cn1nnc(C(=O)NCc2cccs2)c1N
O=C(NCc1ccc2c(c1)OCO2)c1cc([N+](=O)[O-])ccc1N1CCOCC1
COc1ccc(C(=O)/C=C/c2ccccc2F)c(OC(=O)c2ccc([N+](=O)[O-])cc2)c1
CC1=C[C@@H](C)[C@@H](c2ccc(C(F)(F)F)cc2)OC1=O
O=C(COc1ccc2c(-c3ccccc3)cc(=O)oc2c1)N[C@@H](Cc1c[nH]c2ccc(O)cc12)C(=O)O
COc1ccc2c(c1)c1ccc3c(c1n2C)C(=O)C=CC3=O
COc1cc2c(cc1OC)C(c1ccccc1)N(C(=O)CCl)CC2 (stereo unspecified)
COc1ccc(CC(=O)NCc2ccccc2)cc1
COc1ccc(NS(=O)(=O)c2cc(NC(=O)c3nn(C)c(=O)c4ccccc34)ccc2OC)cc1
COc1cc2nc(NC(=O)c3ccccc3)sc(=O)c2cc1OC
COc1ccc(C(=O)c2sc(Nc3ccccc3)nc2N)cc1OC
COc1ccccc1N(C)S(=O)(=O)c1ccc(C(=O)OCC(=O)N2CCC2)cc1
CC1CN(C(=O)c2cc(-c3ccc(Cl)s3)nc3ccccc23)CC(C)O1 (stereo unspecified)
O=C(c1cc(-c2cccs2)nc2ccccc12)N1CCN(c2ccccc2)CC1
O=C(N/N=C/c1ccc2c(c1)OCO2)c1sc2cc(Cl)ccc2c1Cl
Oc1[nH]c(N=C2N=c3ccccc3=N2)c2ccccc12
COc1cc(/C=C2/C(=O)N(C)C(=S)N2C)ccc1OCc1cccc(F)c1
C(=N\Nc1nc2ccccc2[nH]1)/c1c[nH]c2ccccc12
CCOC(=O)N1CCN(C(=O)c2cccc(N3C(=O)NC4CC3(C)Oc3ccc(Cl)cc34)c2)CC1 (stereo unspecified)
O=C(c1cccc([N+](=O)[O-])c1)N1CCN(c2cccc(Cl)c2)CC1
CCOc1ccc(C(=O)Nc2cc(-c3nc4ccccc4[nH]3)ccc2Cl)cc1[N+](=O)[O-]
Cc1c(Cl)ccc2c(C(=O)Nc3cc(C(C)(C)C)on3)cc(-c3ccccn3)nc12
O=C1COc2ccc(C(=O)/C=C/c3ccccc3)cc2N1
O=C(Cc1ccc(Cl)cc1)Nc1ccccc1N1CCN(C(=O)c2ccccc2)CC1
COc1ccc(N2CC(C(=O)Nc3cc(C(F)(F)F)ccc3N3CCCC3)CC2=O)c(OC)c1 (stereo unspecified)
O=C(COc1ccc(Oc2ccccc2)cc1)NCc1cn2ccccc2n1
NC(=O)[C@H]1CC2(CC(c3cccc(NC(=O)COc4ccc(Cl)cc4)c3)=NO2)CN1C(=O)C(c1ccccc1)c1ccccc1 (stereo partly specified)
O=C(c1ccc(Cl)cc1)C(CN1CCCCC1)c1ccccc1 (stereo unspecified)
Cc1cc(=O)oc2cc(OCC3CC(c4ccccc4)=NO3)ccc12 (stereo unspecified)
CC(=O)Nc1ccc(/C=C/C(=O)c2ccc3c(c2)OCCO3)cc1
COc1cc(/C=C/C(=O)c2ccc3c(c2)OCCO3)cc(OC)c1OC
O=C(/C=C/c1ccncc1)c1ccc2c(c1)OCCO2
CCOc1cc(/C=C/C(=O)c2ccc(C)cc2)ccc1OCC(=O)N(C)C
O=C(C=Cc1ccc2c(c1)OCO2)C=Cc1ccc2c(c1)OCO2
C=CCOc1ccc(C2C(C#N)=C(N)N(Nc3ccccc3)C3=C2C(=O)CCC3)cc1OC (stereo unspecified)
Cc1cc(OC(C)C)nc(NCc2ccccc2)n1
COc1ccc(Cn2c(=O)cc(N)n(-c3ccccc3C)c2=O)cc1
Cn1c(N)c(C(=O)COC(=O)c2cc(S(=O)(=O)N3CCOCC3)ccc2F)c(=O)n(C)c1=O
CCCCCCCCCCCCCCCC[n+]1ccc(/C=N/O)cc1
Cc1ccc(OCCOC(=O)c2c(-c3ccccc3)noc2C)cc1
Cc1cc(C)c(C)c(OC(=O)c2sc(Cl)nc2C)c1
COc1ccc(C(=O)c2sc(Nc3ccccc3)nc2N)cc1
CN(C)c1ccc(/C=N/NC(=O)c2ccccc2Cl)cc1
CCOc1ccc(Nc2nc(Cc3nnc(SCC(=O)NCc4ccco4)n3CC)cs2)cc1
Cc1cc2cc(CNC(=O)Cc3cccs3)ccc2n1C
Cc1ccc(Cc2c(C)nc3nc(SCC(=O)NCc4ccco4)nn3c2C)cc1
S=c1[nH]nc(-c2cc(-c3ccccc3)n[nH]2)n1/N=C/C(Br)=C/c1ccccc1
COC(=O)CC1COc2ccccc2N1S(=O)(=O)c1ccc(OC)cc1 (stereo unspecified)
COc1ccc(F)cc1C1=CC(=O)C[C@H](c2ccc3c(c2)OCO3)C1
CN1CC(=O)N2C(c3ccc(Cl)cc3)c3[nH]c4ccccc4c3C[C@H]2C1=O (stereo partly specified)
CCc1ccc(/C=N/NC(=O)c2cc(-c3ccncc3)nc3ccccc23)s1
COc1cc(N=Nc2cccc(S(N)(=O)=O)c2)c2ccccc2c1N
Oc1ccc(NCc2cccs2)cc1
OCC1OC(n2cnc3c(=S)nc[nH]c32)CC1O (stereo unspecified)
O=C(Nc1c(Cl)ccc2nsnc12)c1ccc([N+](=O)[O-])o1
Cc1ccc2nsnc2c1NC(=O)c1ccc([N+](=O)[O-])o1
Oc1ccc(N=Nc2ccccc2)o1
CCCCCc1ccc(OCCC[n+]2ccccc2)c(CCCCC)c1
Cc1noc(C)c1COc1ccccc1C(=O)N1CCN(c2cccc(C(F)(F)F)c2)CC1
COc1ccc(CCCNC(=O)C2(C)Cc3c(-c4ccc5c(c4)OCO5)ccnc3O2)cc1 (stereo unspecified)
CC1(C(=O)NCc2ccccc2)Cc2c(-c3ccccc3)ccnc2O1 (stereo unspecified)
CC1(C(=O)Nc2ccc(Cl)cc2)Cc2c(-c3ccc4c(c3)OCO4)ccnc2O1 (stereo unspecified)
CC(=O)Nc1cccc(-c2ccnc3c2CC(C)(C(=O)NCc2ccc(N(C)C)cc2)O3)c1 (stereo unspecified)
CC1(C(=O)NCc2ccccc2)Cc2c(-c3ccc4c(c3)OCO4)ccnc2O1 (stereo unspecified)
O=C(CCl)Nc1cc(-c2ccccc2)nn1-c1ccccc1
CCOC(=O)c1c(C)oc2c(F)c(F)c(F)c(F)c2c1=O
COc1ccc(S(=O)(=O)Nc2ccc3c(c2)n(C)c(=O)n3C)cc1OC
CCOC(=O)c1c(NC(C)=O)sc2c1CCC(C=O)=C2Sc1ccccc1
CC(=O)Nc1sc(C)c(C)c1C(=O)OCC(=O)Nc1cccc(C)c1
COC(=O)c1cc(=O)n(Cc2ccco2)c(=Nc2ccc(F)cc2)s1
COc1ccc(-c2nc(NC(=O)C3CC(=O)N(c4ccc5c(c4)OCCO5)C3)sc2C)cc1 (stereo unspecified)
Cc1cnc(NC(=O)C2CC(=O)N(c3cccc(Cl)c3)C2)s1 (stereo unspecified)
CCOC(=O)C1CCN(S(=O)(=O)Cc2ccccc2)CC1
CCOC(=O)C1CCN(Cc2cc(Cl)c3ccccc3c2O)CC1
CCOC(=O)/C=C(\C)Sc1cc(=O)oc2ccccc12
Cc1ccc(C(=O)Nc2ccc(C(=O)/C=C/c3cccs3)cc2)cc1
Cc1ccc(OCC(=O)Nc2ccc(NC(=O)c3cccs3)cc2)c(C)c1
COc1ccc(Nc2nc(N)c(C(=O)c3ccc(F)cc3)s2)cc1
Cc1nn(CC(C)C)c(Cl)c1C(=O)N(c1ccc(Cl)cc1F)S(C)(=O)=O
C[C@]1(O)CC(=O)C=C[C@H]1Nc1ccccc1
COc1cccc(-c2cc(C(=O)Nc3cc(OC)c(OC)c(OC)c3)no2)c1
COc1cc(NC(=O)N2CCc3nc(NCc4cccc(Oc5ccccc5)c4)ncc3C2)cc(OC)c1OC
COc1cc2cc(-c3ccc(O)cc3O)nc(C)c2cc1OC
COc1ccc(C(=O)n2c(-c3ccco3)nc3ccccc32)cc1
CCOC(=O)C(=Cc1ccc(-c2ccsc2C(=O)OC)o1)C(=O)OCC
CCCN(CCC)S(=O)(=O)c1ccc(C(=O)Nc2nc3c(s2)CCc2ccccc2-3)cc1
O=C(NC1CCCCC1)c1cccc2c1C(=O)c1ccc(-c3ccc(OC(F)(F)F)cc3)cc1S2(=O)=O
CCN(CC)c1cc(C)c2cc(NC(=O)c3ccccc3OC)ccc2n1
CCOC(=O)c1cc2c(ccn2C)n1CC(=O)N1CCN(c2ccccc2)CC1
CCOC(=O)c1cc2sccc2n1CC(=O)N1c2ccccc2CC1C (stereo unspecified)
COC(=O)c1ccc2c(=O)n(Cc3ccc(C(=O)NC(C)C)cc3)c(=S)[nH]c2c1
COc1ccc(-n2c(=S)[nH]c3cc(C(=O)NC4CCCCC4)ccc3c2=O)c(OC)c1
CCN1/C(=C/c2ccc3ccccc3[n+]2CC)C=Cc2ccccc21
COc1cc(CCC(=O)Nc2nnc(C)s2)cc(OC)c1OC
Cc1noc2ncnc(Sc3ccc(Cl)cc3)c12
Cc1ccc(C)c(N2CCN(c3cnn(-c4nc5ccccc5s4)c(=O)c3Cl)CC2)c1
COc1ccc(C2NC(=S)NC3=C2CCCC3=C2SCCS2)cc1 (stereo unspecified)
O=C(Cc1csc(Nc2nc(=S)[nH]c3ccccc23)n1)NCc1cccc(Cl)c1
CNC(=O)c1cccc2nc3ccccc3nc12
CCOc1ccccc1C1CC(=O)Nc2cc3c(cc21)OCCO3 (stereo unspecified)
CC(C)Oc1ccccc1C1CC(=O)Nc2cc3c(cc21)OCO3 (stereo unspecified)
COc1cc(C2CC(=O)N(c3ccc(C)cc3)C(=O)C2)cc(OC)c1OC
